# Columns and labels:
# Assay in all cases: PBM binding z-score (relative to random genomic background probes); higher = stronger binding; sequences stand for … in GC…GCGATTGACAGCGTAGAATGAAGG
# [1] = system: FXR:RXRa (NR concentration 270 nM, RXRa partner concentration 90 nM)
# Outline: (§1)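 Probes were double-stranded and carried 34-nt variable regions with direct-repeat seeds, single-nucleotide variants, half-site ablations and random human genomic background sequences, printed on custom Agilent 4×180K protein-binding microarrays. Arrays were incubated 1 h with ligand-free nuclear receptor dimers in PBS pH 7.4, 2% milk, 0.02% Triton X-100, 1 mM DTT, 0.2 mg/mL BSA and 0.4 mg/ml salmon testes DNA. Antibodies against each partner (one per run) detected binding, and scanned fluorescence was regression-normalized. Binding z-scores use the random background probes as reference.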
# [2] = system: LXRa:RXRa (NR concentration 270 nM, RXRa partner concentration 90 nM)
# Outline: as §1
# [3] = system: LXRa homodimer (NR concentration 270 nM)
# Outline: as §1
# [4] = system: LXRb:RXRa (NR concentration 270 nM, RXRa partner concentration 90 nM)
# Outline: as §1
# [5] = system: LXRb homodimer (NR concentration 270 nM)
# Outline: as §1
# [6] = system: PPARa:RXRa (NR concentration 270 nM, RXRa partner concentration 90 nM)
# Outline: as §1
# [7] = system: PPARg:RXRa (NR concentration 180 nM, RXRa partner concentration 90 nM)
# Outline: as §1
# [8] = system: PPARg:RXRa 270nM:90nM, anti-RXR (NR concentration 270 nM, RXRa partner concentration 90 nM)
# Outline: as §1
# [9] = system: PPARg:RXRa 30nM:10nM, anti-RXR (NR concentration 30 nM, RXRa partner concentration 10 nM)
# Outline: as §1
# [10] = system: PPARg:RXRa 90nM:30nM, anti-RXR (NR concentration 90 nM, RXRa partner concentration 30 nM)
# Outline: as §1
# [11] = system: PPARg:RXRa DBDmut IVT, anti-RXR (DBD mutation: RXRa K156A/R161A, NR concentration 270 nM, RXRa partner concentration 90 nM)
# Outline: as §1
# [12] = system: PPARg:RXRa IVT, anti-PPARg (NR concentration 270 nM, RXRa partner concentration 90 nM)
# Outline: as §1
# [13] = system: PPARg DBDmut:RXRa IVT, anti-PPARg (DBD mutation: PPARg1 K132A/R137A, NR concentration 270 nM, RXRa partner concentration 90 nM)
# Outline: as §1
# [14] = system: PPARg DBDmut IVT, anti-PPARg (DBD mutation: PPARg1 K132A/R137A, NR concentration 270 nM)
# Outline: as §1
# [15] = system: PPARg homodimer (NR concentration 180 nM)
# Outline: as §1
# [16] = system: PXR:RXRa (NR concentration 270 nM, RXRa partner concentration 90 nM)
# Outline: as §1
# [17] = system: PXR homodimer (NR concentration 270 nM)
# Outline: as §1
# [18] = system: RARa:RXR (NR concentration 270 nM, RXRa partner concentration 90 nM)
# Outline: as §1
# [19] = system: RARa homodimer (NR concentration 270 nM)
# Outline: as §1
# [20] = system: RARb:RXRa (NR concentration 270 nM, RXRa partner concentration 90 nM)
# Outline: as §1
Sequence,PBM binding z-score [1],PBM binding z-score [2],PBM binding z-score [3],PBM binding z-score [4],PBM binding z-score [5],PBM binding z-score [6],PBM binding z-score [7],PBM binding z-score [8],PBM binding z-score [9],PBM binding z-score [10],PBM binding z-score [11],PBM binding z-score [12],PBM binding z-score [13],PBM binding z-score [14],PBM binding z-score [15],PBM binding z-score [16],PBM binding z-score [17],PBM binding z-score [18],PBM binding z-score [19],PBM binding z-score [20]
TCGAGTAGCTTAGGGGCATTCAGAATGGCGTCGA,-0.301,-0.0309,-0.497,0.0994,-1.06,0.246,-0.362,0.211,0.569,0.263,0.336,-0.404,-0.673,-0.923,-0.986,0.0972,-0.797,0.217,-1.45,0.238
TTACCAAGCTGAAAGGTCGTTGATGCACGCCTTG,0.616,0.94,-0.316,1.04,-1.11,2.08,1.29,3.29,1.06,2.53,-0.529,0.156,-0.407,-0.623,0.193,1.72,-0.0821,1.66,-0.928,1.36
CGTCCAAGGTCAAAGCTCAGTGAAGAGATGACGG,7.32,5.36,0.938,3.83,0.937,5.37,4.98,5.4,2.13,4.12,3.54,3.35,0.259,-0.242,3.06,3.96,0.865,4.6,1.16,5.14
GCTTGCAGGCCATTTGGGTCACTCAATGACGGGC,0.139,0.261,-0.325,0.146,-0.138,1.74,0.845,0.922,0.00542,0.391,3.07,3.01,-0.212,-0.514,0.237,0.662,0.0952,1.09,-0.792,1.76
CGTCCAAGGTCATAGGAGGTCTGTGAAGACAGAT,7.54,5.3,0.925,4.01,0.481,5.64,4.98,5.2,1.89,3.88,2.76,3.51,0.436,0.0298,2.07,4.86,1.09,4.27,0.26,5.05
CAAACTAGGTCAAGAGGTCAAAGTGCGCTTCCCG,7.08,6.47,5.76,5.71,2.04,6.59,10.2,8.63,7.04,8.54,8.41,8.51,1.86,0.825,5.5,6.13,2.6,7.48,2.21,5.47
AGAATGAGGTTAGTAAGATCAGGGAATTGCGGTC,0.169,0.283,-0.393,0.342,-0.18,1.6,1.07,1.06,0.16,0.634,2.97,2.49,0.854,-0.148,0.454,0.1,0.333,0.331,0.721,1.22
ACTTACGGGTCAACGAGGTTATAGCACGCGTATA,6.51,5.39,0.989,4.36,0.794,5.52,5.71,5.48,2.87,4.14,3.5,4.09,1.65,1.55,2.55,5.1,3.34,5.39,1.16,4.13
AATACAGGGTCTCTAGGCCAGAGTAGGTACGAAT,-0.207,-0.38,-0.356,-0.392,-0.462,-0.078,0.645,0.0123,-0.245,-0.282,0.633,1.69,-0.23,-0.134,0.115,-0.522,-0.459,-0.47,-0.399,0.389
TCGAGTAGGTTACCAACGGGGCATTCAGCTTTCT,0.106,1.75,-0.787,0.579,-1.13,1.15,0.374,1.13,1.03,0.692,3.15,2.64,-0.246,0.0471,-0.456,-0.0163,-0.774,0.402,-1.51,0.936
CGAACGAGCGCATGAGTTGATAGCAAATGCCGAT,-0.525,-0.575,-0.486,-0.865,-1.12,-1.7,0.405,-0.647,-0.312,-0.44,-0.785,-0.827,-0.939,-1.33,-2.16,-0.509,-0.275,-0.304,-0.678,-1.03
TAGCCTAGCTCATGCGGGCCAGTATAGTGTCGGC,-2.69,-1.21,-0.957,-1.4,-1.43,-1.23,-0.395,-1.21,-0.899,-0.925,-0.92,-0.527,-0.361,-0.899,-1.61,-1.02,-0.998,-1.04,-0.996,-1.16
GCTTGCGGGTCAAAGGTTATAGCATGAATAGAAT,7,5.1,0.347,5.46,-0.491,7.24,11.2,9.57,9.43,9.99,6.08,6.75,0.506,0.0418,2.11,6.07,0.118,7.94,0.537,4.53
AGTCAAAGTTCGCTAGGTAACGTAAGATTCAGCT,0.102,0.248,-0.0137,0.158,-0.513,0.793,1.64,2.36,0.554,1.85,0.109,1.13,0.0923,0.244,0.129,0.563,0.141,0.661,0.175,2
TCTTGTAGATCAACACGAGGTTAAGAAAGATCGA,0.233,1.58,0.248,1.01,-0.293,1.55,0.0854,1.33,2.58,1.94,1.48,1.07,0.862,1,0.489,1.05,0.0696,1.27,0.374,0.536

# Reference: the supplement of paper PMC6555819
